The panel holds about 83,000 compounds, 20% with a hit somewhere; the sample as a whole holds those more often.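 Step 1: grow cells in 96-well plates. Step 2: add test compound at a single concentration. Step 3: incubate 48 h. Step 4: record percent growth.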 A number with no mark means an inactive call. Activity calls are given as the source filed them. The calls were made as follows: active = growth percent below 10; inactive = the rest.
System: A549/ATCC NSCLC
Test: NCI-60 one-dose screen, 48 h (100 = growth as untreated, 0 = no growth, -100 = all killed)
Conditions: 10 µM unless noted

Structure (SMILES) | growth
COc1ccc(-n2nc(C)c3c(Nc4ccc(NC(=O)Nc5ccc(Cl)c(C(F)(F)F)c5)cc4)ncnc32)cc1 | 6.97% (active)
O=C(/C=C/c1cccc([N+](=O)[O-])c1)c1ccc(O)c(CN2CCN(c3cc4c(cc3F)c(=O)c(C(=O)O)cn4C3CC3)CC2)c1 | 32.2%
CCC([N+](=O)[O-])S(=O)(=O)c1ccc(C)cc1 (stereo not drawn) | 96.7%
Cc1cn2c(/C=C3/C(=O)Nc4c3ccc3ccccc43)c(C(F)(F)F)nc2s1 | 20.1%
O=C1c2cc3c(cc2-c2c1c1ccc(F)cc1c(=O)n2C[C@H](O)[C@@H](O)[C@H](O)CO)OCO3 | -33.7% (active)
O=C(Nc1cccc2[nH]c(C(F)(F)F)nc12)c1ccc(-n2cnnn2)cc1 | 98.1%
Fc1ccc(CNc2cccc3[nH]c(C(F)(F)F)nc23)cc1 | 89.2%
O=C1c2cc3c(cc2-c2c1c1ccc(F)cc1c(=O)n2CCCNCCO)OCO3 | -74.4% (active)
N#CN1CC[C@H](C(=O)Nc2cc3cc(C(N)=O)ccc3cn2)C1 | 1.68% (active)

System: 786-0 renal
Test: as above
Conditions: 10 µM unless noted

Structure (SMILES) | growth
COc1cccc(/C=C2\Oc3cc(OCCN4CCCC4)ccc3C2=O)c1 | 95.8%
COc1ccc(-c2nc3ccc(-c4nc5ccc(N6CCN(c7ccncc7)CC6)cc5[nH]4)cc3[nH]2)cc1OC | 76.4%
Cc1ccc(C2=NN3C(C2)c2cc(Br)ccc2OC32CCN(Cc3ccccc3)CC2)o1 (stereo not drawn) | 103%
COc1cc2c(cc1-c1c(C)noc1C)ncc1nc(-c3ccccn3)n([C@H](C)COC(F)F)c12 | 50.4%
Cc1oc(-c2ccc(Cl)cc2Cl)cc1C(=O)Nc1nccs1 | 90.7%
COc1ccc2c(c1)c(-c1nonc1-c1cn(C)c3ccccc13)cn2C | 44.2%
COC(=O)c1ccc(NC(=O)c2ccc(-c3cccc([N+](=O)[O-])c3)o2)cc1 | 103%
COc1cccc(C2=NN3C(C2)c2cc(Br)cc(OC)c2OC32CCN(Cc3ccccc3)CC2)c1 (stereo not drawn) | 104%
O=C1c2cc3c(cc2-c2c1c1cc(F)c(F)cc1c(=O)n2CCCn1ccnc1)OCO3 | 8.02% (active)
Cc1ccc2c(C(C[N+](=O)[O-])c3ccccc3F)c(-c3ccccc3)[nH]c2c1 (stereo not drawn) | 56.7%
Cc1ccccc1COc1ccc(-c2onc(C)c2-c2ccc(Cl)cc2)cc1 | 75.5%
COC[C@H](C)n1c(C2CCOCC2)nc2cnc3cc(-c4c(C)noc4C)c(OC)cc3c21 | 51.6%
C#CCOc1ccc2ncnc(NCc3cccc(NC(=O)CCl)c3)c2c1 | 39.2% [8.25 µM]
COc1cc(-c2nn(C)nc2-c2cc3ccccc3s2)cc(OC)c1OC | 36.8%
O=C1NC(=S)N[C@H]1CC(=O)n1cnc2ccccc21 | 102%
O=S(=O)(Nc1ccc(I)cc1F)c1ccc(-c2cnc(C3CC3)o2)cc1 | 69.1%
CC[C@@H](C(=O)[C@@H](C)[C@@H](O)[C@H](C)[C@@H]1O[C@@H]([C@@H](CC)C(=O)O)CC[C@@H]1C)[C@H]1OC2(C=C[C@@H](O)[C@]3(CC[C@@](C)([C@H]4CC[C@](O)(CC)[C@H](C)O4)O3)O2)[C@H](C)C[C@@H]1C (stereo partly drawn) | 3.62% (active)
CCOC(=O)c1csc(NC(=O)COc2cccc(/C=C3\CSc4ccccc4C3=O)c2)n1 | 87.1%
CN1CCN(c2ccc3nc(-c4ccc(OCCCCN5CCN(CCCCN6C(=O)c7cccc8cccc(c78)C6=O)CC5)cc4)[nH]c3c2)CC1 | 53%
Cc1ncc(C(=O)Nc2ccc(CN3CCN(C)CC3)c(C(F)(F)F)c2)cc1C#Cc1cnc2cccnn12 | 1.06% (active)

Structure (SMILES) | growth
Cc1nc2c3c(-c4ccccc4)c(-c4ccccc4)oc3ncn2n1 | 99.1%
O=C(N/N=C/c1ccccc1O)c1ccccc1Nc1ccnc(C(F)(F)F)c1 | 0.0938% (active)
COC(=O)[C@]12CCC(C)(C)C[C@H]1[C@H]1C(=O)C[C@@H]3[C@@]4(C)c5c([nH]c6ccccc6c5=O)C(C)(C)[C@@H]4CC[C@@]3(C)[C@]1(C)CC2 | 86.3%
COc1ccc(-c2n[nH]nc2-c2csc3ccccc23)cc1OC | 30.7%
O=C1c2ccccc2C(=O)c2c(N=Nc3[nH]c(=S)[nH]c3O)cccc21 | 22.6%
Cn1c(NCCc2ccc(O)c(O)c2)nc2c1c(=O)n(Cc1ccc(Br)cc1)c(=O)n2C | 82%
Cc1ccc(/C=C2\SC(=S)N(CC(=O)NCCCN3CCOCC3)C2=O)cc1 | 104%
Cc1ccc(C2Oc3ccccc3C3CC(c4cccs4)=NN32)cc1 (stereo not drawn) | 99.8%
C=CC(=O)Nc1cccc(-c2nc(SC)nc(NCCc3ccc(OC)c(OC)c3)c2C#N)c1 | 68.2%
Cc1nc(/N=C(\N)NC(=O)Nc2cccc([N+](=O)[O-])c2)sc1C | 90.5%
COc1ccc(-n2nc(C)c3c(Nc4ccc(NC(=O)Nc5ccc(Cl)c(C(F)(F)F)c5)cc4)ncnc32)cc1 | -25.5% (active)
O=C(/C=C/c1cccc([N+](=O)[O-])c1)c1ccc(O)c(CN2CCN(c3cc4c(cc3F)c(=O)c(C(=O)O)cn4C3CC3)CC2)c1 | -11.2% (active)
CCC([N+](=O)[O-])S(=O)(=O)c1ccc(C)cc1 (stereo not drawn) | 89.4%
Cc1cn2c(/C=C3/C(=O)Nc4c3ccc3ccccc43)c(C(F)(F)F)nc2s1 | 24.8%
O=C1c2cc3c(cc2-c2c1c1ccc(F)cc1c(=O)n2C[C@H](O)[C@@H](O)[C@H](O)CO)OCO3 | 4.19% (active)
O=C(Nc1cccc2[nH]c(C(F)(F)F)nc12)c1ccc(-n2cnnn2)cc1 | 106%
Fc1ccc(CNc2cccc3[nH]c(C(F)(F)F)nc23)cc1 | 110%
O=C1c2cc3c(cc2-c2c1c1ccc(F)cc1c(=O)n2CCCNCCO)OCO3 | -84.8% (active)
N#CN1CC[C@H](C(=O)Nc2cc3cc(C(N)=O)ccc3cn2)C1 | 4.19% (active)
